According to PubChem BioAssay (Tox21):
Several values for one entry are separate records, joined by “and”; a condition that tells them apart may be missing. Equal values may be shown once. Results filed as inconclusive are left out. Some structures have more than one record in an assay (separate samples or runs), and their calls can disagree. Activity calls are given as the source filed them. Unless noted, the call rests on the fitted dose curve; in most records, active means well fitted curve in the direction sought with a large enough effect in the repeat runs; inconclusive means weak or mixed curves; inactive means no such curve, though single readings can be large; an effect the other way counts as inactive or inconclusive.

How the values were obtained:
[1] = qHTS assay to identify small molecule agonists of the peroxisome proliferator-activated receptor delta (PPARd) signaling pathway - cell viability counter screen (AID 743211); details: PPARd-bla HEK293H viability, CellTiter-Glo luminescence, 17 h; series mostly up to 62.6 µM; further: nearly all actives have a fitted effect of over 55% in size; further: potency means the concentration at half of the fitted maximal effect
In short: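 qHTS cell viability: PPARd-bla HEK293H; 17 h cpd, 37C; CellTiter-Glo, luminescence at 30 min RT.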

[2] = biological target: Peroxisome proliferator-activated receptor delta (Homo sapiens) (UniProt Q03181); experiment: qHTS assay to identify small molecule agonists of the peroxisome proliferator-activated receptor delta (PPARd) signaling pathway (AID 743212; calls by dose curve; further: potency means the concentration at half of the fitted maximal effect); details: HEK293H PPARd-UAS-bla, beta-lactamase FRET ratio, 17 h; series mostly up to 62.6 µM
In short: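 GeneBLAzer PPARd UAS-bla HEK293H cells (beta-lactamase reporter under UAS control), plated and rested 5 h at 37 C, then exposed to compounds in DMSO at 37 C; LiveBLAzer B/G FRET substrate added, 2 h room temperature, fluorescence read.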

[3] = qHTS assay to identify small molecule antagonists of the peroxisome proliferator-activated receptor delta (PPARd) signaling pathway - cell viability counter screen (AID 743213); details: PPARd-bla HEK293H viability, CellTiter-Glo luminescence, 17 h; series mostly up to 62 µM; further: nearly all actives have a fitted effect of over 50% in size; further: potency means the concentration at half of the fitted maximal effect
In short: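 Luminescence from CellTiter-Glo, added after the bla read and incubated 30 min at room temperature, gives viability of HEK293H PPARd-bla cells exposed to compounds for 17 h at 37 C with 300 nM L165041.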

[4] = qHTS assay to identify small molecule agonists of the farnesoid-X-receptor (FXR) signaling pathway - cell viability counter screen (AID 743218); details: FXR-bla HEK293T viability, CellTiter-Glo luminescence, 16 h; series mostly up to 62.6 µM; further: nearly all actives have a fitted effect of over 45% in size; further: potency means the concentration at half of the fitted maximal effect
In short: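 Parallel cytotoxicity test: compound-treated (16 h, 37 C) HEK 293T FXR-bla reporter cells were lysed with CellTiter-Glo and luminescence recorded.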

[5] = qHTS assay to identify small molecule antagonists of the farnesoid-X-receptor (FXR) signaling pathway - cell viability counter screen (AID 743221; active means well fitted cell-killing curve with a large enough effect in the repeat runs, not every such curve was filed as active; further: nearly all actives have a fitted effect of over 50% in size; further: potency means the concentration at half of the fitted maximal effect); details: FXR-bla HEK293T viability, CellTiter-Glo luminescence, 16 h; series mostly up to 62.6 µM
In short: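 After a 5 h settling period, FXR-bla HEK 293T cells receive compound and chenodeoxycholic acid (50 uM final) and incubate 16 h at 37 C; CellTiter-Glo luminescence, read after 30 min at room temperature, reports cell viability.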

[6] = biological target: Peroxisome proliferator-activated receptor delta (Homo sapiens) (UniProt Q03181); experiment: qHTS assay to identify small molecule antagonists of the peroxisome proliferator-activated receptor delta (PPARd) signaling pathway (AID 743215; active means well fitted inhibition curve with a large enough effect in the signal ratio in the repeat runs, not every such curve was filed as active; the % refers to the signal ratio;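 further: cells stimulated with agonist L165041 at 300 nM final during compound exposure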; further: potency means the concentration at half of the fitted maximal effect); details: HEK293H PPARd-UAS-bla, beta-lactamase FRET ratio, antagonist, 17 h; series mostly up to 62 µM
In short: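 HEK293H UAS-bla, PPARd; agonist L165041 300 nM final with cpd in DMSO; 37 C 17 h; FRET substrate, RT 2 h; fluorescence intensity.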

[7] = biological target: Vitamin D3 receptor (Homo sapiens) (UniProt P11473); experiment: qHTS assay to identify small molecule antagonists of the vitamin D receptor (VDR) signaling pathway (AID 743223; active means well fitted inhibition curve with a large enough effect in the signal ratio in the repeat runs, not every such curve was filed as active; the % refers to the signal ratio; further: potency means the concentration at half of the fitted maximal effect); details: VDR-UAS-bla HEK293T, beta-lactamase FRET ratio, 16 h; series mostly up to 61 µM
In short: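 Reporter line VDR-bla; stimulus 1alpha,25-(OH)2 vitamin D3, 3 nM final; compound co-addition, 16 h 37C/5% CO2; LiveBLAzer B/G substrate 2 h RT; fluorescence intensity.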

[8] = biological target: Bile acid receptor (Homo sapiens) (UniProt Q96RI1); experiment: qHTS assay to identify small molecule antagonists of the farnesoid-X-receptor (FXR) signaling pathway (AID 743217; active means well fitted inhibition curve with a large enough effect in the signal ratio in the repeat runs, not every such curve was filed as active; the % refers to the signal ratio); details: HEK293T FXR-UAS-bla, beta-lactamase ratio, CDCA-stimulated, 16 h; series mostly up to 62.6 µM
In short: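 GeneBLAzer FXR-UAS-bla HEK 293T, CDCA-stimulated (50 uM final). Compound treatment 16 h, 37 °C. Detection: beta-lactamase cleavage of B/G FRET substrate, fluorescence.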

[9] = biological target: Bile acid receptor (Homo sapiens) (UniProt Q96RI1); experiment: qHTS assay to identify small molecule agonists of the farnesoid-X-receptor (FXR) signaling pathway (AID 743220; active means well fitted activation curve with a large enough effect in the signal ratio in the repeat runs, not every such curve was filed as active; the % refers to the signal ratio); details: HEK293T FXR-UAS-bla, beta-lactamase FRET ratio, 16 h; series mostly up to 62.6 µM
In short: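 Beta-lactamase reporter under UAS control in GeneBLAzer FXR HEK 293T cells (5000/well) measured with LiveBLAzer FRET substrate after 2 h at room temperature. Compound exposure lasted 16 h at 37C.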

[10] = biological target: Vitamin D3 receptor (Homo sapiens) (UniProt P11473); experiment: qHTS assay to identify small molecule agonists of the vitamin D receptor (VDR) signaling pathway (AID 743222; calls by dose curve; further: potency means the concentration at half of the fitted maximal effect); details: HEK293T VDR-UAS-bla, beta-lactamase FRET ratio, 16 h; series mostly up to 63.5 µM
In short: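 In VDR-bla cells, compound-induced beta-lactamase expression is quantified by FRET substrate fluorescence. Treatment lasts 16 h at 37C; substrate develops 2 h at room temperature.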
On the % scale 0 is the no-effect control and ±100 the full control effect.

Peroxisome proliferator-activated receptor delta (Homo sapiens), sequence (Q03181 whole entry, looked up): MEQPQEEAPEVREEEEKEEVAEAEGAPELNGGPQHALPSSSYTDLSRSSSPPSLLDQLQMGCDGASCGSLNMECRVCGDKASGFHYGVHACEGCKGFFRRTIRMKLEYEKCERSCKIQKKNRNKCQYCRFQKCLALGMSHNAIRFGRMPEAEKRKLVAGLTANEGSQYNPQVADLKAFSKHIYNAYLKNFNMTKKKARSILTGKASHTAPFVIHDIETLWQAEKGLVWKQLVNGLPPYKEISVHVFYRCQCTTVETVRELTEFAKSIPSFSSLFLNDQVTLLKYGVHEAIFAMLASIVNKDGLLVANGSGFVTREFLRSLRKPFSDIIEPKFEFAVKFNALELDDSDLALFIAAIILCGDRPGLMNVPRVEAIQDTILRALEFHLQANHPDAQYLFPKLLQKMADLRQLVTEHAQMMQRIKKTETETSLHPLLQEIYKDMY
Vitamin D3 receptor (Homo sapiens), sequence (P11473 whole entry, looked up): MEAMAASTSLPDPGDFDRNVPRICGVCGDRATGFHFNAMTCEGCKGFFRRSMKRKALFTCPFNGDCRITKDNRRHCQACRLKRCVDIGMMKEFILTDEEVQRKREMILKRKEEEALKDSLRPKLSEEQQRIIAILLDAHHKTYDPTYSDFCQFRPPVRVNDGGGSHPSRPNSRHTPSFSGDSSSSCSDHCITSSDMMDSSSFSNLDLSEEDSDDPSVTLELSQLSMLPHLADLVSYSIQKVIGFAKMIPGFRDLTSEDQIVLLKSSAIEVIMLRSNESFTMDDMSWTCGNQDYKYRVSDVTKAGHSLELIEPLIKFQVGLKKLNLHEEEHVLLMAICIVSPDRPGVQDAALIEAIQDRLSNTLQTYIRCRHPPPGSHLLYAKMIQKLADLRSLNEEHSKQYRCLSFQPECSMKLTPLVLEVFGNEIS
Bile acid receptor (Homo sapiens), sequence (Q96RI1 whole entry, looked up): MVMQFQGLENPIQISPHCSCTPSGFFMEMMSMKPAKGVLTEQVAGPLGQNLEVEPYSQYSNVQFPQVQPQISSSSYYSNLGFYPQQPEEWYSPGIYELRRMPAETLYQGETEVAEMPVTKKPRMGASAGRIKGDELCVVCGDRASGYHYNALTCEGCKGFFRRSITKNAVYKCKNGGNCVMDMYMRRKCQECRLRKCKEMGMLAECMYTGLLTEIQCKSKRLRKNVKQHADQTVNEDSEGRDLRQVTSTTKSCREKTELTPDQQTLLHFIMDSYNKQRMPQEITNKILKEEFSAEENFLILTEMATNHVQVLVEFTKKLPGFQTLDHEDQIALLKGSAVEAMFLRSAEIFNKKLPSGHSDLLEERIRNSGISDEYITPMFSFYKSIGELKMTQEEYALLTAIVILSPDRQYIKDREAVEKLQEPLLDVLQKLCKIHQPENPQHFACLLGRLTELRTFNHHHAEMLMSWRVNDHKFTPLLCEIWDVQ

COc1ccc(Cc2nccc3cc(OC)c(OC)cc23)cc1OC
inactive: Potency [1] | Potency [2] | Potency [3] | Potency [4] | Potency [5]

CN1[C@@H]2CC[C@H]1CC(O)C2 (stereo partly drawn)
inactive: Potency [1] | Potency [2] | Potency [3] | Potency [6] | Potency [4] | Potency [5] | Potency [7]

CC1CCCC1
inactive: Potency [1] | Potency [2] | Potency [3] | Potency [6] | Potency [4] | Potency [5] | Potency [7]

Nc1cc(Cl)ccc1Cl
inactive: Potency [1] | Potency [2] | Potency [3] | Potency [6] | Potency [4] | Potency [5]

CCC(C)Br (stereo not drawn)
inactive: Potency [1] | Potency [2] | Potency [3] | Potency [6] | Potency [4] | Potency [5] | Potency [7]

Clc1c(Cl)c(Cl)c(Cl)c(Cl)c1Cl
inactive: activity change, negative = cytotoxicity [1] 0.119% [at 5.95 µM] | activation [2] -6.6% [at 5.95 µM] | viability change, negative = cytotoxic [3] 0.753% [at 6.26 µM] | ratio activity, negative = inhibition [6] -0.823% [at 6.26 µM] | viability change, negative = cytotoxic [4] 24.1% [at 5.95 µM] | activity change, negative = cytotoxicity [5] 10.7% [at 5.95 µM] | activity change, negative = inhibition [7] 0.227% [at 6.95 µM]

CCN(CC)CCN1C(=O)CN=C(c2ccccc2F)c2cc(Cl)ccc21
inactive: Potency [1] | Potency [2] | Potency [3] | Potency [6] | Potency [8] | Potency [4] | Potency [9] | Potency [5] | Potency [10] | Potency [7]

CCOP(=S)(NC(C)C)Oc1ccccc1C(=O)OC(C)C (stereo not drawn)
active: Potency [4] 21.9 µM
inactive: Potency [1] | Potency [2] | Potency [3] | Potency [9] | Potency [7]

ClC1=C(Cl)[C@]2(Cl)[C@H]3[C@H]([C@@H]4C=C[C@H]3C4)[C@@]1(Cl)C2(Cl)Cl
inactive: Potency [2] | Potency [3] | Potency [6] | Potency [5] | Potency [10] | Potency [7]
active: Potency [4] 38.9 µM
inactive and 15.5 µM (active): Potency [1]

COc1ccc2c(c1OC)C(=O)O[C@@H]2[C@H]1c2cc3c(cc2CCN1C)OCO3
inactive: Potency [1] | Potency [2] | Potency [3] | Potency [6] | Potency [4] | Potency [5]

CCC1(CC)C(=O)N=C(O)NC1=O
inactive: Potency [1] | Potency [2] | Potency [3] | Potency [6] | Potency [4] | Potency [5] | Potency [7]

COC(=O)c1ccccc1S(=O)(=O)NC(=O)Nc1nc(C)nc(OC)n1
inactive: Potency [1] | Potency [2] | Potency [3] | Potency [6] | Potency [8] | Potency [4] | Potency [9] | Potency [5] | Potency [10]

O=Cc1ccccc1
inactive: Potency [1] | Potency [2] | Potency [6] | Potency [8] | Potency [4] | Potency [9] | Potency [5] | Potency [10] | Potency [7]

Fc1ccc(C(OCCN2CCN(CCCc3ccccc3)CC2)c2ccc(F)cc2)cc1
active: Potency [1] 16.8 µM | Potency [3] 26.6 µM | Potency [6] 29.8 µM

ClSC(Cl)(Cl)Cl
inactive: Potency [1] | Potency [2] | Potency [6] | Potency [5]

O=C1C(Cl)=C(Cl)C(=O)C(Cl)=C1Cl
active: Potency [1] 15.5 µM
inactive: Potency [2] | Potency [8] | Potency [5] | Potency [10]
inactive and 19.5 µM (active): Potency [4]

O=S(=O)(O)F
inactive: Potency [1] | Potency [2] | Potency [6] | Potency [9] | Potency [5] | Potency [10] | Potency [7]

Cc1ccn2nc(S(=O)(=O)Nc3c(F)cccc3F)nc2n1
inactive: Potency [1] | Potency [2] | Potency [6] | Potency [8] | Potency [4] | Potency [9] | Potency [5] | Potency [10] | Potency [7]

c1cc[n+]2c(c1)-c1cccc[n+]1CC2
inactive: Potency [1] | Potency [2] | Potency [6] | Potency [4] | Potency [5]

c1csc(-c2ccc(-c3cccs3)s2)c1
active: Potency [2] 43.6 µM | Potency [10] 24.5 µM
inactive: Potency [1] | Potency [8] | Potency [4] | Potency [5]

O=C(N[C@H]1N=C(c2ccccc2F)c2cccc3c2N(CC3)C1=O)c1cc2ccccc2[nH]1
inactive: Potency [1] | Potency [2] | Potency [6] | Potency [4] | Potency [5] | Potency [10] | Potency [7]

Cc1cccc(Cc2cnc[nH]2)c1C
inactive: Potency [1] | Potency [2] | Potency [6] | Potency [4] | Potency [5] | Potency [7]

Oc1ccc([C@H]2CNCc3c2ccc(O)c3O)cc1O
inactive: Potency [1] | Potency [2] | Potency [8] | Potency [4] | Potency [9] | Potency [5] | Potency [10] | Potency [7]

CSC1=N[C@@](C)(c2ccccc2)C(=O)N1Nc1ccccc1
inactive: Potency [1] | Potency [2] | Potency [3] | Potency [9] | Potency [5] | Potency [10] | Potency [7]

O=C(N[C@@H]1N=C(c2ccccc2F)c2cccc3c2N(CC3)C1=O)c1cc2ccccc2[nH]1
inactive: Potency [1] | Potency [2] | Potency [4] | Potency [5] | Potency [10] | Potency [7]

CC(C)c1c(CN(C)C(C)Cc2ccccc2)n(C)n(-c2ccccc2)c1=O (stereo not drawn)
active: Potency [3] 13.3 µM
inactive: Potency [1] | Potency [2] | Potency [9] | Potency [5] | Potency [10]

CC(Cc1ccc(O)cc1)NCC(O)c1cc(O)cc(O)c1 (stereo not drawn)
inactive: Potency [1] | Potency [2] | Potency [6] | Potency [8] | Potency [9] | Potency [5] | Potency [10]

O=C1C2(Cl)C3(Cl)C4(Cl)C(Cl)(Cl)C5(Cl)C3(Cl)C1(Cl)C5(Cl)C24Cl (stereo not drawn)
inactive: Potency [2] | Potency [9]
active: Potency [1] 48.2 µM and 46.9 µM | Potency [3] 54 µM | Potency [5] 54 µM | Potency [7] 54 µM

CCOC(=O)Cc1ccccc1
inactive: Potency [1] | Potency [2] | Potency [6] | Potency [8] | Potency [4] | Potency [9] | Potency [5] | Potency [10] | Potency [7]

Clc1ccc(C(c2ccc(Cl)cc2)C(Cl)Cl)cc1
inactive: Potency [2] | Potency [6] | Potency [9] | Potency [5] | Potency [10] | Potency [7]
active: Potency [1] 44.4 µM
